# Screening results as filed in PubChem BioAssay.
# TDP1 block = blocks human tyrosyl-DNA phosphodiesterase 1; recombinant TDP1, AlphaScreen DNA substrate cleavage; Potency, µM (doses to about 130 µM), without a hit: at the top dose activity change, negative = inhibition, actives largely listed as inhibitors; Q9NUW8; AID 485290; 350,000 tested, 0.28% active; note: potency is the fitted concentration of half-maximal effect; % is set by controls: 0 for no effect and ±100 for the full control effect; nearly all actives have a fitted effect of over 40% in size
#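 Enzyme-compound mixtures sat 15 min at room temperature, followed by a 5 min reaction with 15 nM final substrate and 10 min with AlphaScreen beads. Recombinant human Tdp1 was used at 1 nM final.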
# JMJD2A Tudor = JMJD2A Tudor domain (human) inhibition; O75164; AlphaScreen JMJD2A-Tudor / H3K4me3 peptide binding; Potency, µM (highest dose often 114 µM), for the others: at the top dose activity change, negative = inhibition, usual class: inhibitors; 390,000 tested, 4.4% active; AID 504339; note: potency is the fitted concentration of half-maximal effect; % is set by controls: 0 for no effect and ±100 for the full control effect; nearly all actives have a fitted effect of over 50% in size
# Six1-Eya2 blk = Six1/Eya2 interaction inhibition; Q15475+O00167; AlphaScreen GST-Six1/His-Eya2 binding, biochemical; hits give low values; activity change, % (no concentration beside the values); 360,000 tested, 0.56% active; AID 651725; in the data active = activity change below about -65%; inconclusive = mostly about -30% to -63%; note: % is set by controls: 0 for no effect and ±100 for the full control effect
#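 AlphaScreen luminescence read after one hour at 37 °C in darkness. Pin-transferred compounds met GST-Six1 and His-Eya2 protein (5X stock 250 nM/500 nM) plus glutathione donor and Ni-chelate acceptor beads (5X, 50 ug/mL).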
# BAZ2B inh = blocks human BAZ2B | 360,000 tested, 4.4% active | AlphaScreen BAZ2B-H3K14Ac peptide displacement | Potency, µM (series often up to 114 µM), inactives show at the highest dose activity change, negative = inhibition, usual class: inhibitors; note: potency is the fitted concentration of half-maximal effect; % is set by controls: 0 for no effect and ±100 for the full control effect; nearly all actives have a fitted effect of over 60% in size
#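 AlphaScreen displacement: compounds (up to 110uM) incubated 30 min at room temperature with a preformed 50 nM BAZ2B/50 nM biotinylated H3K14Ac peptide complex in PBS pH 7.4 with Tween-20. Donor and acceptor beads at 10 ug/mL final added, 20 min light-protected before reading.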
# HP1b chromo inh = blocks HP1-beta chromodomain binding to methylated histone tails. Potency, µM (top dose mostly 114 µM), for inactives: top-dose activity change, negative = inhibition, most hits filed as inhibitors. AlphaScreen HP1-beta / biotin-H3K9me3 peptide binding. 390,000 tested, 0.56% active; note: potency is the fitted concentration of half-maximal effect; nearly all actives have a fitted effect of over 70% in size
#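 AlphaScreen: HP1-beta (50 nM) preformed 30 min with biotin-H3(1-18)K9me3 peptide (50 nM) in PBS pH 7.4, 0.01% Tween-20. Compound added for 30 min at RT, then streptavidin donor/nickel chelate acceptor beads (10 ug/mL) for 30 min.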
# CtBP-E1A blk = CtBP/E1A binding inhibition | 340,000 tested, 0.49% active | AID 651724 | AlphaScreen GST-E1A/His-CtBP binding, 1536-well; hits give low values | activity change, % (no concentration beside the values); in the data active = activity change below about -65%; inconclusive = mostly about -30% to -63%; note: % is set by controls: 0 for no effect and ±100 for the full control effect
#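 AlphaScreen with 125 nM GST-E1A and 125 nM His-CtBP (5X stocks) in Tris pH 8.0, 300 mM NaCl, BSA, Tween 20, TCEP. Compounds preincubated 2 h at 37 deg C, then glutathione donor/nickel acceptor beads added for 1 h at 37 deg C in dark.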
# Numbers without * were called inactive; ? = inconclusive; · = no result given; ! = not confirmed by another sample; [ ] = remark or other dose. Shown are actives, neighbours in structure and some others; about 5.3% of the full set was active somewhere. Unless noted, calls come from the whole dose curve; as a rule, active = well fitted inhibition curve with a large enough effect; inconclusive = small, poorly fitted or top-dose-only effect; inactive = no such curve, though single readings can be large or run the other way.
SMILES,TDP1 block,JMJD2A Tudor,Six1-Eya2 blk,BAZ2B inh,HP1b chromo inh,CtBP-E1A blk
COc1ccccc1CNC(=O)C(NS(=O)(=O)c1ccc2c(c1)oc(=O)n2C)C(C)C (stereo unspecified),-5%,-6%,0,-2%,46%,0
N#CC(C#N)=NNc1ccc(S(N)(=O)=O)cc1,·,-19%[11.4 µM],?,?,35µM*,-74*
NC1CCCC[C@@H]1N (stereo partly specified),13%,·,·,·,·,·
CCN1C(=O)C(=Cc2ccc(N3CCOCC3)o2)C(=O)N(CC)C1=S,6%,-34%,8,40µM*,-8%,·
CCOc1cc(CNCCc2cccc(F)c2)ccc1OC,·,1.4µM*,0,45µM*,71µM*,-1
C=CCN(CC#CCOc1ccccc1OC)CC=C,·,·,·,50µM*,·,·
Cc1ncc2n1-c1ccc(Cl)cc1C(c1ccccc1F)=NC2O (stereo unspecified),13%,·,·,·,·,·
Brc1ccc2[nH]cc(C=NN3CCCCCC3)c2c1,·,50µM*,-3,·,?,-10
CC(c1ccccc1)n1cncc1C(=O)O (stereo unspecified),22µM*,-4%,10,2%,9%,-2
O=C(O)CC1OCC=C2CN3CCC45c6ccccc6NC4C1C2CC35 (stereo unspecified),·,-9%,5,1%,24%,·
Clc1ccccc1CN1CCNCC1,4%,5%,2,8%,44%,1
O=NN(CCO)CCO,17%,·,·,·,·,·
O=C(c1cc2ccccn2n1)N1CCN(Cc2ccccc2)CC1,5%,-1%,7,1%,43%,-1
O=C1NC(=S)NC(=O)C1=Cc1ccc(OCC(=O)N2CCCC2)cc1,-16%,45µM*,0,?,?,-6
CCOC(=O)N(C)C(=O)CSP(=S)(OCC)OCC,15%,·,·,·,·,·
COc1ccc(N2C(=O)C(Cl)=C(N3CCN(Cc4ccccc4)CC3)C2=O)cc1,8%,?,?,?,-23%,-25
ClC(Br)Br,-4%,·,·,·,·,·
Cc1ccc(N2C(=O)NC(=O)/C(=C\c3ccoc3)C2=O)cc1,-14%,-18%,-25,?,16%,-4
CCCCCCCCCC[n+]1cccc([C@@H]2CCCN2C)c1,2%,·,·,·,·,·
C=CC=O,-3%,·,·,·,·,·
NC1CCc2cc(O)c(O)cc2C1 (stereo unspecified),12%,11µM*,12,-4%,?,-3
COc1ccc(OC)c(C2C(C#N)=C(N)Oc3c2c(C)nn3-c2ccc(C)cc2)c1 (stereo unspecified),8%,-18%[11.4 µM],2,50µM*,?,-5
Cc1ccc(/C=C2\C(=O)NC(=O)N(Cc3ccccc3Cl)C2=O)o1,1%,-14%,-14,32µM*,17%,6
Cn1c(N2CCNCC2)nc2ccccc21,4%,-3%,3,-3%,22%,0
COC(=O)[C@@H]1[C@@H](O)[C@@]2(O)c3c(OC)cc(OC)cc3O[C@@]2(c2ccc(OC)cc2)[C@H]1c1ccccc1,7%[21 µM],·,·,·,·,·
SMILES,TDP1 block,JMJD2A Tudor,Six1-Eya2 blk,BAZ2B inh,HP1b chromo inh,CtBP-E1A blk
COc1ccc(O)c(CN2CCCC(C(=O)c3ccccc3SC)C2)c1 (stereo unspecified),6%,56µM*,?,50µM*,?,-26
O=C(N/N=C/c1c(O)n(CCC2=CCCCC2)c(=S)[nH]c1=O)c1ccccc1,8%,?,-30,-5%,17%,-28
Cc1ccc(C2N(c3cc(C)on3)C(=O)C3CCCN32)cc1 (stereo unspecified),0%,-31%[57.1 µM],6,-35%,25%,2
Cc1cccc(-n2c(CC3C(=O)Nc4ccc(C)cc43)nc3ccccc3c2=O)c1 (stereo unspecified),2%,-31%,·,-31%,11%,·
COc1ccc(CN2C(=O)NC(=O)/C(=C\c3cccc(OC)c3OC)C2=O)cc1,-2%,56µM*,8,?,11%,-2
O=C(Cc1ccccc1)N1CCN(Cc2ccccc2Cl)CC1,·,18µM*,1,20µM*,?,·
O=C(O)CCC(=O)NCCC1=c2ccccc2=N/C1=C\c1c(O)n(Cc2ccc(F)cc2)c(=S)[nH]c1=O,35µM*,32µM*,-13,32µM*,32µM*,-18
COc1ccc(N/N=C/c2c(O)n(-c3ccc(C)c(C)c3)c(=O)[nH]c2=O)cc1,13%,35µM*,-20,-36%,-14%,-24
CCCCOP(=O)(OCCCC)C(Nc1ccc(C(=O)OCC)cc1)c1ccncc1 (stereo unspecified),·,-11%,3,21%,50%,5
COc1ccc2[nH]c(C)c(CCNCc3cn(C)c4ccccc34)c2c1,10%,3.2µM*,?,18µM*,-60%,1
CC(C)CCNC(=O)CNC(=O)[C@@H](C)NC(=O)[C@@H](N)Cc1ccc(O)cc1,9%,·,·,·,·,·
CCc1ccc(CN2CCN(C(=O)Cc3ccccc3)CC2)cc1,0%,20µM*,0,25µM*,28µM*,2
CC(=O)N1CCN(c2ccc(OC[C@@H]3CO[C@@](Cn4ccnc4)(c4ccc(Cl)cc4Cl)O3)cc2)CC1,16%[21 µM],·,·,·,·,·
CN(C)c1ccc(C=C2C(=O)NC(=O)NC2=O)cc1,·,-1%,1,·,1%[57 µM],-1
ClC(Cl)(Cl)C(Cl)(Cl)Cl,13%,·,·,·,·,·
Oc1ccc(C[C@H]2NCCc3cc(O)c(O)cc32)cc1O,·,40µM*,-5,-19%,79µM*,5
COCOC1CCC2C3CCC4=CC(=O)CCC4=C3C=CC12C (stereo unspecified),·,79µM*,-8,·,?,12
Cc1cccc(-n2c(O)c(C=NCCN3CCNCC3)c(=O)[nH]c2=S)c1,·,-6%,9,-25%,34%,9
Cc1ccc(N2C(=O)NC(=O)/C(=C\c3cc(C)n(-c4cc(C(=O)O)cc(C(=O)O)c4)c3C)C2=O)cc1,·,32µM*,?,?,?,-14
CC(C)(C)N1C(=O)NC(=O)/C(=C\c2ccc3c(c2)CCN3CCCCl)C1=O,·,40µM*,-6,?,?,-5
COc1ccc(-c2oc(=O)n(C)c2-c2ccc(OC)cc2)cc1,·,?,-9,32µM*,0%,-12
COc1cc(OC)c(OC)cc1CN1CCN(C(=O)Cc2ccccc2)CC1,·,18µM*,-2,?,?,2
O=C1NC(=O)N(c2ccc3c(c2)OCO3)C(=O)/C1=C/c1ccc(N2CCCC2)o1,0%,-2%,-2,-35%,24%,4
COc1ccccc1N1CCN(Cc2ccccc2)CC1,·,20µM*,0,35µM*,?,·
